Assay [1] can be described thus: ATG_TAL_CIS: Attagene CIS-FACTORIAL HepG2 Assay for human TAL Basal Promoter (AID 2282966).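 Further: background control endpoint measuring basal TAL promoter reporter mRNA not a specific factor.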 The conditions noted are these: HepG2 Attagene cis-factorial TAL promoter reporter; actives raise or lower the signal. The method in brief: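 Basal-promoter background-control endpoint from a multiplexed HepG2 reporter panel. Cells were exposed 24 h, then reporter mRNA was read by RT-PCR/CE fluorescence and fitted in both directions relative to DMSO.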

Assay [2] is described as follows: ATG_VDRE_CIS: Attagene CIS-FACTORIAL HepG2 Assay for human Vitamin D Receptor Element (VDRE) (AID 2282968). The following applies: HepG2 VDRE cis-reporter transcription, actives raise or lower the signal. The gist of the method: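 Readout is VDRE-driven reporter mRNA reflecting endogenous factor activity in human HepG2 cells, sampled 24 h post-dose. Quantification used labelled RT-PCR products separated by capillary electrophoresis; bidirectional analysis relative to DMSO.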

Assay [3] has as its target Nuclear receptor subfamily 1 group I member 3 (Homo sapiens) (UniProt Q14994). Kind of assay: ATG_CAR_TRANS: Attagene TRANS-FACTORIAL HepG2 Assay for human Constitutive Androstane Receptor (CAR) (AID 2282969; active means hit-call score of the fitted dose curve at least 0.9, where 1 is the maximum;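 further: activators raise reporter mRNA above DMSO so AC50 marks induction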). The conditions noted are these: HepG2 Attagene TRANS-FACTORIAL CAR reporter. The method in brief: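 Signal is reporter mRNA induction relative to DMSO, measured 24 h after dosing by RT-PCR with fluorescent primer extension and capillary electrophoresis. Human HepG2 liver cells carried transiently transfected chimeric NR-Gal4/GAL4-UAS reporter constructs.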

Assay [4] concerns the target Estrogen receptor (Homo sapiens) (UniProt P03372). Kind of assay: ATG_ERa_TRANS: Attagene TRANS-FACTORIAL HepG2 Assay for human Estrogen Receptor alpha (ERa) (AID 2282970; active means hit-call score of the fitted dose curve at least 0.9, where 1 is the maximum). The conditions noted are these: HepG2 Attagene TRANS ERa GAL4 reporter, mRNA. The gist of the method:
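Gal4-fusion ERa transactivation, measured as reporter transcript level in transiently transfected HepG2 cells. Exposure 24 h; RT-PCR plus capillary electrophoresis with fluorescence detection.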

Assay [5] addresses Steroid hormone receptor ERR1 (Homo sapiens) (UniProt P11474). Kind of assay: ATG_ERRa_TRANS: Attagene TRANS-FACTORIAL HepG2 Assay for human Estrogen-Related Receptor alpha (ERRa) (AID 2282971; active means hit-call score of the fitted dose curve at least 0.9, where 1 is the maximum). The following applies: HepG2 Attagene TRANS reporter, ERRa transactivation. The method in brief: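 HepG2 cells transiently transfected with GAL4-UAS reporter units and chimeric NR-Gal4 constructs; after 24 hour compound incubation, reporter mRNA quantified by RT-PCR, fluorescent labelling and capillary electrophoresis, gain of signal versus DMSO.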

For assay [6], the target named is X-box-binding protein 1 (Homo sapiens) (UniProt P17861). The experiment in a line: ATG_Xbp1_CIS: Attagene CIS-FACTORIAL HepG2 Assay for human X-box Binding Protein 1 (XBP1) (AID 2282972). The conditions noted are these: HepG2 XBP1 cis-element reporter, Attagene multiplex; actives raise or lower the signal. The gist of the method:
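Reporter transcripts were quantified by RT-PCR with fluorescent primer extension and capillary electrophoresis after 24 h chemical exposure. Cells: transiently transfected HepG2 carrying cis-regulated reporter constructs; data fitted bidirectionally relative to DMSO.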

Assay [7] is described as follows: ATG_M_19_TRANS: Attagene TRANS-FACTORIAL HepG2 Assay for M19 Transcription Factor (Internal Marker) (AID 2282974; active means hit-call score of the fitted dose curve at least 0.9, where 1 is the maximum). The conditions noted are these: HepG2 Attagene TRANS-FACTORIAL M19 internal marker reporter. The gist of the method: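 Using RT-PCR and capillary electrophoresis, reporter mRNA from transiently transfected human HepG2 cells was quantified following 24 h exposure; activity was fitted in the positive direction against DMSO.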

The nature of assay [8]: ATG_TGFb_CIS: Attagene CIS-FACTORIAL HepG2 Assay for human Transforming Growth Factor (TGF) (AID 2282967). The conditions noted are these: HepG2 Attagene CIS TGFb reporter, mRNA transcription; actives raise or lower the signal. The gist of the method: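 Transient MRTU transfection of HepG2 (FuGene 6). Dose 24 h. TriZol RNA, oligo(dT) RT, PCR, 6-FAM primer extension, HpaI cut, CE. Bidirectional fit, DMSO = baseline.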

Assay [9] can be described thus: ATG_Hpa5_TRANS: Attagene TRANS-FACTORIAL HepG2 Assay for human GAL4-Hpa5 Hepatocyte Transcription Factor Basal Promoter (AID 2282975; active means hit-call score of the fitted dose curve at least 0.9, where 1 is the maximum;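 further: hits are increases in reporter mRNA over DMSO baseline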). The following applies: HepG2 Attagene GAL4-Hpa5 transcription reporter. The method in brief: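 Gain-of-signal versus DMSO is fitted for reporter mRNA quantified by RT-PCR and capillary electrophoresis after 24 h exposure. This endpoint is an internal background marker in transiently transfected HepG2 cells carrying GAL4-UAS reporter units.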

The target of assay [10] is Androgen receptor (Homo sapiens) (UniProt P10275). Kind of assay: ATG_AR_TRANS: Attagene TRANS-FACTORIAL HepG2 Assay for human Androgen Receptor (AR) (AID 2282973; active means hit-call score of the fitted dose curve at least 0.9, where 1 is the maximum). The following applies: HepG2 Attagene TRANS-FACTORIAL AR reporter transcription. The procedure:
ATG_TRANS is a cell-based, multiplexed-readout assay that uses HepG2, a human liver cell line, with measurements taken at 24 hours after chemical dosing in a 24-well plate.ATG_AR_TRANS is one of 30 assay component(s) measured or calculated from the ATG_TRANS assay. It is designed to make measurements of mRNA induction, a form of inducible reporter, as detected with fluorescence intensity signals by Reverse transcription polymerase chain reaction (RT-PCR) and Capillary electrophoresis technology.Data from the assay component ATG_AR_TRANS was analyzed into 1 assay endpoint. This assay endpoint, ATG_AR_TRANS, was analyzed in the positive analysis fitting direction relative to DMSO as the negative control and baseline of activity. Using a type of inducible reporter, measures of mRNA for gain-of-signal activity can be used to understand the reporter gene at the transcription factor-level as they relate to the gene AR. Furthermore, this assay endpoint can be referred to as a primary readout, because this assay has produced multiple assay endpoints where this one serves a reporter gene function. To generalize the intended target to other relatable targets, this assay endpoint is annotated to the nuclear receptor intended target family, where the subfamily is steroidal.
Human liver HepG2 cells are transiently transfected with multiple reporter transcription units (MRTUs) in 6-well plates using FuGene 6 reagent (Roche; 3 ml FuGene/1 mg DNA). The MRTU constructs are regulated by a cis-regulating element (promoter). […] A major difference between the CIS and TRANS system is that in CIS activities of endogenous TFs are measured, whereas the TRANS assay evaluates changes in activities of exogenous, chimeric NR-Gal4 proteins. […] At the end of 24 hour incubation, total RNA was isolated using TriZol reagent (Invitrogen). The isolated RNA is then reverse-transcribed using oligo(dT) primer and Mo-MLV reverse transcriptase (Invitrogen) with DNAse I (Ambion) treatment for 30 min. The one-tenth of the produced cDNA was amplified by PCR using Taq DNA polymerase (Invitrogen) and two reporter sequence-specific primers. The PCR products were fluorescently labeled by primer extension with 6-arboxyfluorescein (6-FAM) 5'-labeled reporter sequence-specific primer (2 min at 95 C, 20 s at 68 C and 10 min at 72 C) and these products were digested with 5U of HpaI (New England Biolabs) for 2h at 37 C. The fragments were purified using Qiaquick PCR columns (Qiagen), analyzed on an ABI 3130xL genetic analyzer (Applied Biosystems) with peak positions identified by using a set of X-rhodamine (ROX)-labeled MapMarker1000 molecular weight standards (BioVentures). The raw capillary electrophoresis data was processed using Attagraph software (Attagene).

Results filed as inconclusive are left out. More than one record can exist for a structure, and the calls need not agree. Active and inactive are the calls of the source. How the source made its calls, unless noted: active means hit-call score of the fitted dose curve at least 0.9, where 1 is the maximum; inactive means score below 0.9.

Sequence of Nuclear receptor subfamily 1 group I member 3 (Homo sapiens) (Q14994 whole entry, looked up, the tested form may be a part): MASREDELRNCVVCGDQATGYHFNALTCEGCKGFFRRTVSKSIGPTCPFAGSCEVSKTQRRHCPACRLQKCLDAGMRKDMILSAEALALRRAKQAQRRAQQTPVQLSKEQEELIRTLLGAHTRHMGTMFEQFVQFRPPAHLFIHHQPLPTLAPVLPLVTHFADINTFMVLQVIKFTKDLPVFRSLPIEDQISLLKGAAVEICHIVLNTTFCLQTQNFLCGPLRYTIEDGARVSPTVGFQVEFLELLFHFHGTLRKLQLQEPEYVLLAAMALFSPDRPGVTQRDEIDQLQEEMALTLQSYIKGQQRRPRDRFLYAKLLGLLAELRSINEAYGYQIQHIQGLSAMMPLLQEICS
Sequence of Steroid hormone receptor ERR1 (Homo sapiens) (P11474 whole entry, looked up, the tested form may be a part): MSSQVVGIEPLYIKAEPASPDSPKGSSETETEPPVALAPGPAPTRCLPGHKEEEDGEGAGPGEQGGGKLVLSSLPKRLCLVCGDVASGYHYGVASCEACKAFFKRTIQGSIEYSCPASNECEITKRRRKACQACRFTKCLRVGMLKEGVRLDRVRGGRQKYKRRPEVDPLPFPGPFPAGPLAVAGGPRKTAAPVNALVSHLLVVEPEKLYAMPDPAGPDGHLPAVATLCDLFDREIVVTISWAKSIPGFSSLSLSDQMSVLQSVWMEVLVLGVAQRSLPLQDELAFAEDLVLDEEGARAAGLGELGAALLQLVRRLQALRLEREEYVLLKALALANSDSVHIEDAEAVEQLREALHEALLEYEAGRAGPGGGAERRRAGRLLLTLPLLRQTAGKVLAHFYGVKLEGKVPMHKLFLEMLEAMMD
Sequence of Androgen receptor (Homo sapiens) (P10275 whole entry, looked up): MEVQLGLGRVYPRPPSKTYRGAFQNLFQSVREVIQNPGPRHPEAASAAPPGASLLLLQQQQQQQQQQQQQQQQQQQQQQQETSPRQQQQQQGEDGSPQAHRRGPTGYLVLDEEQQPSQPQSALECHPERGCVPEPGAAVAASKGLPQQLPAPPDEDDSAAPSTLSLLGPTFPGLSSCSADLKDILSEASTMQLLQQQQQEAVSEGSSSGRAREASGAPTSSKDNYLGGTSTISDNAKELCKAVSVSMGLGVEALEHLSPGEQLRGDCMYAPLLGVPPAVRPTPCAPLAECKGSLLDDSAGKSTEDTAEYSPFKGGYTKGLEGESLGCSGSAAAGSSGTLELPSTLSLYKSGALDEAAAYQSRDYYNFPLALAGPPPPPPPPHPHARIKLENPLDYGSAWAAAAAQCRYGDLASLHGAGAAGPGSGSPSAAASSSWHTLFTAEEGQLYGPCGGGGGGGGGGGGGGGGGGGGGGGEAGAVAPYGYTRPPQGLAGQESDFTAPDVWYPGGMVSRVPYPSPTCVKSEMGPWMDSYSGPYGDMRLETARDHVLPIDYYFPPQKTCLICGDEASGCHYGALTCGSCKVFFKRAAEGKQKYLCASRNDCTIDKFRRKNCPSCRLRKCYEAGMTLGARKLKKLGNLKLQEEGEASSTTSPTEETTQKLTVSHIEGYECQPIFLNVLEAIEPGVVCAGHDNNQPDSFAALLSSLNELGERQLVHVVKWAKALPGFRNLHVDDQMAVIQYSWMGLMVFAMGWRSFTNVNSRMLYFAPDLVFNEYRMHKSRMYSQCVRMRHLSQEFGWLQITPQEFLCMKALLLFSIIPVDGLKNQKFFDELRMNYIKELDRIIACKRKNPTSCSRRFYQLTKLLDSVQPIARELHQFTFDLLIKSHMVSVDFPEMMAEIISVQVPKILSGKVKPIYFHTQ
Sequence of Estrogen receptor (Homo sapiens) (P03372 whole entry, looked up, the tested form may be a part): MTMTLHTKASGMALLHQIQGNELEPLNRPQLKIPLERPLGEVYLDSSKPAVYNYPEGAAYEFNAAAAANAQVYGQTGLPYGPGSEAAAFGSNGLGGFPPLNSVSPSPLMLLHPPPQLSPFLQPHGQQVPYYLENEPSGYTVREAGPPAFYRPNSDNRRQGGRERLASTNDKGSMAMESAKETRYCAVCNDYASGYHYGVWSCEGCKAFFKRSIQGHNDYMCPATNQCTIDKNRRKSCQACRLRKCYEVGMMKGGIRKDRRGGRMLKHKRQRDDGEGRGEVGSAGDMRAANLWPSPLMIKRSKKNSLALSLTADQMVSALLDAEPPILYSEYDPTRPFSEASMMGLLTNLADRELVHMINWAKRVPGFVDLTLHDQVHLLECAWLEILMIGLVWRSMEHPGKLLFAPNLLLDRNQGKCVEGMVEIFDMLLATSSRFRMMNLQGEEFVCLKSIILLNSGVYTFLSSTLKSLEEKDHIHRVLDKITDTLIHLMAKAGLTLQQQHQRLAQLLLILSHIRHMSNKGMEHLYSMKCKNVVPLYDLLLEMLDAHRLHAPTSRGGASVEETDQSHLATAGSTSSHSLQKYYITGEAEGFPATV
Sequence of X-box-binding protein 1 (Homo sapiens) (P17861 whole entry, looked up): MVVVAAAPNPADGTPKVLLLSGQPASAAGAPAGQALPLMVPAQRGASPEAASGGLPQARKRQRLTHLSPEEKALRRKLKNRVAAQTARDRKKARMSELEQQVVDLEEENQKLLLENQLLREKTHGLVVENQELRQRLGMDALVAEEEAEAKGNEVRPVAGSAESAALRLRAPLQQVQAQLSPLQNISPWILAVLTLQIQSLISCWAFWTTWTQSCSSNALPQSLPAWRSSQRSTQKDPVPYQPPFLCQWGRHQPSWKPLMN

With `OCCOc1ccccc1`, the molecule was called inactive in [1], in assay [2], in assay [3], in assay [4], in assay [5] and in assay [6]. Also, in [7], the outcome was inactive.
For the molecule `CNC(=O)/C=C(\C)OP(=O)(OC)OC`, the molecule was classed as inactive in assay [1], in assay [2], in assay [3], in assay [4] and in assay [6].
Turning to `CC(C)OC(=O)Nc1cccc(Cl)c1`, the outcome in assay [1], in [8], in assay [4], in assay [5] and in [6] was inactive. For the same molecule, in assay [2], the AC50 was 50 µM (active).
Regarding `COC(=O)c1ccccc1CS(=O)(=O)NC(=O)Nc1nc(OC)cc(OC)n1`, the molecule was called inactive in [1], in assay [2], in assay [3], in assay [4], in assay [5] and in assay [6].
As for `O=C(O)C(F)(F)C(F)(F)C(F)(F)C(F)(F)C(F)(F)C(F)(F)C(F)(F)F`, the result in assay [1], in assay [8], in assay [2], in [6] and in assay [7] was inactive.
For `O=C(Nc1ccccc1)Nc1cnns1`, the result in assay [1], in assay [8], in assay [3], in [4], in assay [5] and in assay [7] was inactive. The AC50 was 50 µM (active) in assay [2] and 77.6 µM (active) in assay [6].
Take `CCOCN(C(=O)CCl)c1c(C)cccc1CC`: the result in [1], in [2], in assay [3], in assay [4], in assay [5] and in assay [6] was inactive. Moreover, in assay [7], the outcome was inactive.
In the case of `N#CN`, the call in [1], in [8], in assay [2], in assay [3], in assay [4] and in assay [6] was inactive.
With `CNC(=O)Oc1cccc(N=CN(C)C)c1`, the molecule was called inactive in assay [1], in assay [8], in [3], in assay [4] and in assay [9]. Also, the AC50 in [2] was 82.3 µM (active); in [6], 90.4 µM (active).
For `CCC(C)Nc1c([N+](=O)[O-])cc(C(C)(C)C)cc1[N+](=O)[O-]` (stereo not drawn), the result in [1], in [8], in [6], in assay [7] and in [9] was inactive. For the same molecule, the figures for the AC50 in assay [2] and in assay [4] were 19.2 µM (active) and 12.4 µM (active), respectively.
Regarding `Cc1cc(C)nc(NC(=O)NS(=O)(=O)c2ccccc2C(=O)OC2COC2)n1`, the molecule was classed as inactive in [1], in [3], in assay [4] and in [6]. In addition, the half-maximal activity concentration (AC50) in [2] was 50 µM (active).
Regarding `CCc1ccc(C(=O)NN(C(=O)c2cc(C)cc(C)c2)C(C)(C)C)cc1`, the molecule was called inactive in assay [1], in assay [8], in assay [4], in [5], in assay [6] and in assay [9]. In assay [2], the concentration at half-maximal activity (AC50) was 9.51 µM (active).
For `O=[N+]([O-])c1c(Cl)c(Cl)c(Cl)c(Cl)c1Cl`, the outcome in [1], in assay [8], in [3], in assay [6], in assay [7] and in assay [9] was inactive. The half-maximal activity concentration (AC50) in [2] and in [4] was 50 µM (active) in each case.
With `Oc1cc(Cl)ccc1Oc1ccc(Cl)cc1Cl`, the AC50 in assay [1] is 11.1 µM (active); in assay [2], 8.06 µM (active) [middle of 6 runs]; in assay [6], 11.3 µM (active) [middle of 7 runs]. Besides, the call in assay [1], in assay [8], in [2], in assay [3], in [5] and in assay [6] was inactive. The call in assay [7] was inactive.
Turning to `COP(=S)(OC)Oc1ccc(SC)c(C)c1`, the outcome in assay [1], in [8], in assay [3], in [6] and in [9] was inactive. The half-maximal activity concentration (AC50) was 25.7 µM (active) in [2] and 18.8 µM (active) in assay [4].
For the molecule `C#CCN1C(=O)COc2cc(F)c(N3C(=O)C4=C(CCCC4)C3=O)cc21`, the result in [1], in assay [2], in assay [3], in assay [4], in assay [6] and in assay [10] was inactive. Also, the result in assay [7] and in assay [9] was inactive.
For the molecule `COc1cc(OC)nc(NC(=O)NS(=O)(=O)c2cc(NC=O)ccc2C(=O)N(C)C)n1`, the call in assay [1], in assay [2], in assay [3], in [4], in assay [5] and in assay [6] was inactive. In addition, the result in [10] and in [7] was inactive.
In the case of `Clc1ccccc1-c1nnc(-c2ccccc2Cl)nn1`, the call in assay [1], in assay [2], in assay [3], in assay [4], in assay [6] and in [7] was inactive.
On to `CC(C)N(C(=O)COc1nnc(C(F)(F)F)s1)c1ccc(F)cc1`, for which the call in [1], in assay [8], in [4] and in assay [7] was inactive. The half-maximal activity concentration (AC50) in [6] was 29.7 µM (active).
With `O=[N+]([O-])/N=C1\NCCN1Cc1ccc(Cl)nc1`, the molecule was classed as inactive in assay [1], in [2], in assay [3], in assay [4], in [5] and in assay [6]. In addition, the outcome in assay [10] and in assay [9] was inactive.
Consider `ClC1C(Cl)C(Cl)C(Cl)C(Cl)C1Cl` (stereo not drawn), for which the values for the AC50 in assay [1] and in assay [6] were 100 µM (active) and 42.6 µM (active), respectively. The molecule was classed as inactive in assay [1], in [5], in [6], in assay [7] and in [9].
Regarding `O=C(NC(=O)c1c(F)cccc1F)Nc1ccc(OC(F)(F)C(F)OC(F)(F)F)c(Cl)c1` (stereo not drawn), the molecule was called inactive in assay [1], in assay [8], in assay [2], in assay [4] and in [6].
Take `COC(=O)c1ccccc1S(=O)(=O)NC(=O)Nc1nc(C)nc(OC)n1`: the call in assay [1], in [8], in assay [2], in assay [6] and in [7] was inactive.
Consider `CC1(C)C(C=C(Cl)Cl)C1C(=O)OC(C#N)c1ccc(F)c(Oc2ccccc2)c1` (stereo not drawn), for which the molecule was called inactive in assay [1], in assay [3], in [4], in assay [5], in [6] and in assay [7]. For the same molecule, the result in assay [9] was inactive. Further, the AC50 in [2] is 8.85 µM (active).
Regarding `CCOC1Oc2ccc(OS(C)(=O)=O)cc2C1(C)C` (stereo not drawn), the outcome in assay [1], in [3], in assay [6], in assay [10] and in assay [7] was inactive. Also, the AC50 in assay [2] was 25.7 µM (active); in [4] it was 25.4 µM (active).

Broadly, the AC50 is the concentration at which the activity in the assay is half-maximal.
